KB-3-1 cytotox – kills parental KB-3-1 adenocarcinoma cells | KB-3-1 viability, CellTiter-Glo ATP luminescence, 72 h | AID 1347075 | Potency, µM (top dose mostly 46.1 µM), actives largely listed as cytotoxic | 1.4% of 400,000 active; also: % is scaled to controls: 0 for no effect and ±100 for the full control effect; nearly all actives have a fitted effect of over 60% in size
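Here the drug-naive KB-3-1 line serves as comparator for MDR sub-line selectivity; cells received compound titrations, 72 h at 37 °C, then CellTiter-Glo readout.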
MCF10A rerep – induces DNA re-replication in MCF 10a normal breast cells; MCF 10A DNA re-replication, Hoechst nuclear intensity, 48 h; 2.9% of 350,000 active; Potency, µM (highest dose often 46.1 µM), for inactives: top-dose activity, positive = re-replication, most hits filed as activators; also: % of control where 0% means no effect; nearly all actives have a fitted effect of over 50% in size
SW480 rerep – induces DNA re-replication in SW480 colon adenocarcinoma cells; Potency, µM (titrated, usually from 46.1 µM), inactives show at the highest dose re-replication activation, most hits filed as activators; SW480 DNA re-replication, Hoechst DNA content imaging, 48 h; AID 624297; 1.8% of 340,000 active; also: % of control where 0% means no effect; nearly all actives have a fitted effect of over 55% in size
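Cells (250 per well) received 23 nL compound or DMSO by pin tool and were kept 48 hr at 37 C, 5% CO2. Nuclei were then stained with Hoechst for 40 min and scanned for DNA content.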
ELG1 DNA repair – ELG1-dependent DNA repair inhibition | HEK293T ELG1-luciferase reporter, luminescence, 16 h; DNA damage induced by 5-fluorouridine | Potency, µM (titrated, usually from 46.1 µM), without a hit: at the top dose activity change, negative = inhibition, actives largely listed as inhibitors | 2.3% of 330,000 active | AID 504467; also: % is scaled to controls: 0 for no effect and ±100 for the full control effect; nearly all actives have a fitted effect of over 55% in size
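Step one: seed 2,000 cells per well. Step two: pin-transfer compound or DMSO alongside 5-fluorouridine. Step three: incubate 16 hr, 37 °C, 5% CO2. Step four: add ONE-Glo, wait 30 min, read luminescence.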
KB-V1 MDR tox – kills drug-selected multidrug resistant KB-V1 cells; KB-V1 MDR cells viability, CellTiter-Glo, 72 h; Potency, µM (top dose mostly 46.1 µM), most hits filed as cytotoxic; 3.4% of 400,000 active; AID 1347076; also: % is scaled to controls: 0 for no effect and ±100 for the full control effect; nearly all actives have a fitted effect of over 60% in size
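KB-V1, DMEM (no phenol red) + 10% FBS; cpd pin-transferred, titration series; 72 h, 37 degrees C; CellTiter-Glo, luminescence. Data normalized, curve-fit.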
* hit, by the source's call; [ ] = another dose, or the depositor's remark. Most compounds without a hit are left out; they make up all but 8.1% or so of the library. Calls follow the shape of the dose curve; as a rule, active = well fitted curve in the direction sought with a large enough effect; inconclusive = small, poorly fitted or top-dose-only effect, or another doubt; inactive = no such curve, though single readings can be large; an effect the other way counts as inactive or inconclusive. Potency is read from the fitted curve at half-maximal effect.

`COC(=O)[C@]1(C)N[C@H](CN(C)C(=O)Nc2ccc(Cl)cc2)[C@@H]2C(=O)N(Cc3ccccc3)C(=O)[C@@H]21` gave KB-3-1 cytotox inactive, MCF10A rerep -21.6%, SW480 rerep -4.4%, ELG1 DNA repair 1.4% and KB-V1 MDR tox inactive.
`Cn1nc(-c2ccc(Cl)cc2)cc1NC(=O)Nc1ccccc1` gave KB-3-1 cytotox inactive, MCF10A rerep -1.7%, SW480 rerep -30.1%, ELG1 DNA repair inconclusive and KB-V1 MDR tox inactive.
CCOC(=O)c1c(NC(=O)CSc2nc3cc(Cl)ccc3c(=O)n2Cc2ccco2)sc(C(=O)N(C)C)c1C was read as KB-3-1 cytotox inactive, MCF10A rerep inconclusive, SW480 rerep 8.6%, ELG1 DNA repair 3.26µM* and KB-V1 MDR tox inactive.
Screening Cn1nc(C(=O)NNC(=O)CCOc2ccc(C(C)(C)C)cc2)c2ccccc2c1=O returned KB-3-1 cytotox inactive, MCF10A rerep -6.2%, SW480 rerep -9.1%, ELG1 DNA repair -4.8% and KB-V1 MDR tox inconclusive.
For COC(=O)[C@]1(CC(C)C)N[C@H](c2ccc(-c3ccc(C(C)=O)cc3)cc2)[C@@H]2C(=O)N(C)C(=O)[C@@H]21 the results were KB-3-1 cytotox inactive, MCF10A rerep -8.5%, SW480 rerep -6.9%, ELG1 DNA repair inconclusive and KB-V1 MDR tox inactive.
`Cc1cc2c(cc1C)C(=O)C(Br)=C(N)C2=O` gave KB-3-1 cytotox inactive, MCF10A rerep inconclusive, SW480 rerep inconclusive and KB-V1 MDR tox inactive.
For O=c1c(Cc2ccccc2)c(O)ccn1CCc1cnc[nH]1 the results were KB-3-1 cytotox inactive, MCF10A rerep -25.1%, SW480 rerep 8.7%[1.84 µM], ELG1 DNA repair -4.0% and KB-V1 MDR tox inactive.
For COc1cc(/C=C2\SC(=S)N(CCC(=O)Nc3ccccc3)C2=O)cc(OC)c1OC the results were KB-3-1 cytotox inactive, MCF10A rerep 18.4µM*, SW480 rerep -55.8%, ELG1 DNA repair inconclusive and KB-V1 MDR tox inactive.
For Cc1cc2n(c(=O)c1C#N)CCCN2c1cccc(Cl)c1 the results were KB-3-1 cytotox inactive, MCF10A rerep 2.6%, SW480 rerep -2.0%, ELG1 DNA repair inconclusive and KB-V1 MDR tox 13µM*.
`O=C(Oc1cccccc1=O)c1ccccc1` gave KB-3-1 cytotox inactive, MCF10A rerep inconclusive, SW480 rerep 18.4µM*, ELG1 DNA repair 5.9% and KB-V1 MDR tox inconclusive.
For COc1ccc(CCn2c(=N)c(C(=O)NCCN3CCOCC3)cc3c(=O)n4ccccc4nc32)cc1OC the results were KB-3-1 cytotox inactive, MCF10A rerep 5.4%, SW480 rerep -7.8%, ELG1 DNA repair -2.2% and KB-V1 MDR tox inactive.
For CCCCC(=O)Nc1ccnc(-c2cccnc2)n1 the results were KB-3-1 cytotox inactive, MCF10A rerep 3.9%, SW480 rerep -10.7%, ELG1 DNA repair 0.2% and KB-V1 MDR tox 16.4µM*.
CC(C)(CNC(=O)c1cc(-c2ccc(Cl)s2)nc2ccccc12)N1CCOCC1 was read as KB-3-1 cytotox inactive, MCF10A rerep inconclusive, SW480 rerep 23.1µM*, ELG1 DNA repair -2.6% and KB-V1 MDR tox inactive.
Screening Cc1ccc2nc(-c3ccccc3)cc(C(=O)NNC(=O)c3csc(N4CCOCC4)n3)c2c1 returned KB-3-1 cytotox inactive, MCF10A rerep 17.0%, SW480 rerep -2.5%, ELG1 DNA repair 6.51µM* and KB-V1 MDR tox 20.6µM*.
Screening COC(=O)CCCC(=O)NCC1(N(C)Cc2ccccc2)Cc2ccccc2C1 returned KB-3-1 cytotox inactive, MCF10A rerep inconclusive, SW480 rerep inconclusive, ELG1 DNA repair -18.1% and KB-V1 MDR tox inactive.
CCN=c1scc(-c2ccc3c(c2)NC(=O)CO3)n1N=C1CCCC1 was read as KB-3-1 cytotox inconclusive, MCF10A rerep inconclusive, SW480 rerep 2.3%, ELG1 DNA repair inconclusive and KB-V1 MDR tox inconclusive.
Cc1ccc2c(c1)c1c3n2CCN=C3CCC1 was read as KB-3-1 cytotox inconclusive, MCF10A rerep 23.7%, SW480 rerep 4.9%, ELG1 DNA repair -14.0% and KB-V1 MDR tox 14.6µM*.
Screening Cc1cnc(NC(=O)c2cccc(S(=O)(=O)N3CC(C)OC(C)C3)c2)s1 (stereo not drawn) returned KB-3-1 cytotox inconclusive, MCF10A rerep 4.7%, SW480 rerep -3.4%, ELG1 DNA repair 0.0% and KB-V1 MDR tox 16.4µM*.
COc1cc(SC)ccc1C(=O)NCCOc1c(C)cc(C)cc1C was read as KB-3-1 cytotox inconclusive, MCF10A rerep -2.4%, SW480 rerep 2.2%, ELG1 DNA repair -14.3% and KB-V1 MDR tox 20.6µM*.
Screening CCCc1nc2ccc(NC(C)=O)cc2c(=O)n1Cc1cccc(Cl)c1 returned KB-3-1 cytotox inactive, MCF10A rerep -9.6%, SW480 rerep 1.7%, ELG1 DNA repair inconclusive and KB-V1 MDR tox inactive.
`c1ccc(-c2csc(=Nc3cccnc3)n2CC2CCCO2)cc1` (stereo not drawn) gave KB-3-1 cytotox inactive, MCF10A rerep inconclusive, SW480 rerep -1.9%, ELG1 DNA repair inconclusive and KB-V1 MDR tox inconclusive.
CC1CCN(CCOc2ccc(OCc3ccccc3)cc2)CC1 was read as KB-3-1 cytotox inactive, MCF10A rerep inconclusive, SW480 rerep -0.2%, ELG1 DNA repair inconclusive and KB-V1 MDR tox 14.6µM*.
Cc1ccc(NS(=O)(=O)N2CCOCC2)c(C)c1 was read as KB-3-1 cytotox inactive, MCF10A rerep 1.1%, SW480 rerep -8.7%, ELG1 DNA repair -10.0% and KB-V1 MDR tox inactive.
CCC(C)Sc1cc(C)c(C#N)c2nc3ccccc3n12 (stereo not drawn) was read as KB-3-1 cytotox inactive, MCF10A rerep inconclusive, SW480 rerep 14.2%, ELG1 DNA repair inconclusive and KB-V1 MDR tox inconclusive.
Screening Cc1ccc(-n2cc(CN3CCC(O)(c4ccccn4)CC3)c(-c3ccc(F)cc3)n2)cc1 returned KB-3-1 cytotox inactive, MCF10A rerep inconclusive, SW480 rerep inconclusive, ELG1 DNA repair 18.3µM* and KB-V1 MDR tox inconclusive.
`CC(=O)c1ccc(NC(=O)c2ccc3nc(-c4ccco4)c(-c4ccco4)nc3c2)cc1` gave KB-3-1 cytotox inactive, MCF10A rerep inconclusive, SW480 rerep inconclusive, ELG1 DNA repair inconclusive and KB-V1 MDR tox inactive.
`O=C(NCCNCCO)c1c(O)c2cccc3c2n(c1=O)CCC3` gave KB-3-1 cytotox inactive, MCF10A rerep 8.7%, SW480 rerep -3.2%, ELG1 DNA repair 6.51µM* and KB-V1 MDR tox inactive.

Screening results deposited in PubChem BioAssay by National Center for Advancing Translational Sciences (NCATS).
